BAZ2B block: qHTS Assay for Inhibitors of BAZ2B. AlphaScreen BAZ2B-H3K14Ac peptide displacement. Potency, µM (titrated, usually from 114 µM), for inactives: top-dose activity change, negative = inhibition, actives largely listed as inhibitors. 360,000 tested, 4.4% active. AID 504333, 2011; also: % is scaled to controls: 0 for no effect and ±100 for the full control effect; nearly all actives have a fitted effect of over 60% in size
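BAZ2B 50 nM plus b-H3(5-23)K14Ac 50 nM, PBS pH 7.4/0.01% Tween-20, 30 min RT; compound added (max 110 uM), 30 min RT; streptavidin donor/Ni-chelate acceptor beads 10 ug/mL final, 20 min dark; AlphaScreen read.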
HP1b binding inh: HTS for Inhibitors of HP1-beta Chromodomain Interactions with Methylated Histone Tails; Chromobox protein homolog 1 (Homo sapiens), P83916; AlphaScreen HP1-beta / biotin-H3K9me3 peptide binding; Potency, µM (titrated, usually from 114 µM), for inactives: at the top dose activity change, negative = inhibition, most hits filed as inhibitors; 390,000 tested, 0.56% active; also: nearly all actives have a fitted effect of over 70% in size
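HP1-beta protein (50 nM final) preincubated 30 min at room temperature with biotinylated H3(1-18)K9me3 peptide (50 nM) in PBS pH 7.4, 0.01% Tween-20, then compound added for 30 min. AlphaScreen streptavidin donor/nickel chelate acceptor beads (10 ug/mL final), 30 min dark, luminescence read.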
L3MBTL1 inh: qHTS Assay for the Inhibitors of L3MBTL1 | AlphaScreen L3MBTL1–H3K9me1 peptide binding | Potency, µM (titrated, usually from 57.1 µM), inactives show at the highest dose activity, negative = inhibition, most hits filed as inhibitors | 230,000 tested, 0.66% active | AID 485360, 2010; also: % is scaled to controls: 0 for no effect and ±100 for the full control effect; nearly all actives have a fitted effect of over 60% in size
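L3MBTL1 50 nM + b-AHA-H3(1-15)K9me1 75 nM, 30 min RT; compound added, 30 min RT; streptavidin donor/Ni-chelate acceptor beads 10 ug/mL each final, 30 min RT dark; AlphaScreen read.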
G9a inh: qHTS Assay for Inhibitors of Histone Lysine Methyltransferase G9a; Histone-lysine N-methyltransferase EHMT2 (Homo sapiens), Q96KQ7; G9a H3K9 monomethylation, AlphaScreen, 2 h; Potency, µM (doses to about 102 µM), inactives show top-dose activity, negative = inhibition, actives largely listed as inhibitors; 350,000 tested, 8.8% active; AID 504332, 2011; also: % is scaled to controls: 0 for no effect and ±100 for the full control effect; nearly all actives have a fitted effect of over 75% in size
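Compounds were preincubated with 20 nM G9a for 15 min, after which biotinylated H3K9 peptide (500 nM) and SAM (20 uM) started a 2 h room-temperature reaction. Monomethylated product was quantified by antibody-based AlphaScreen chemiluminescence.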
JMJD2A Tudor inh: qHTS Assay for Inhibitors of JMJD2A-Tudor Domain. Potency, µM (top dose mostly 114 µM), for the others: at the top dose activity change, negative = inhibition, actives largely listed as inhibitors. 390,000 tested, 4.4% active. AlphaScreen JMJD2A-Tudor / H3K4me3 peptide binding. Lysine-specific demethylase 4A (Homo sapiens), O75164; also: % is scaled to controls: 0 for no effect and ±100 for the full control effect; nearly all actives have a fitted effect of over 50% in size
Sfp PPTase inh: qHTS Assay for Inhibitors of Bacillus subtilis Sfp phosphopantetheinyl transferase (PPTase); 4'-phosphopantetheinyl transferase ffp (Bacillus subtilis), Q9F4F7; 310,000 tested, 3.5% active; Biochemical Sfp PPTase activity, qHTS; AID 1490, 2009; Potency, µM, for the others: largest response in the series, negative = inhibition, hits mostly inhibitors;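 also: the enzyme is Sfp with the accession as filed and its product quenches rhodamine fluorescence; 0% = enzyme reaction without inhibitor and -100% = no enzyme wells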
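Sfp 15 nM + cpd, 15 min RT; start w/ rhodamine-CoA 5 uM, BHQ-2-YbbR 12.5 uM (final); 50 mM Hepes pH 7.6, 10 mM MgCl2, 0.01% NP-40, 0.01% BSA; read 525/598 nm at 0 and 30 min.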
Starred values were filed as active, the others as inactive; ? = inconclusive; . = not tested or not shown; [ ] = another dose, or the depositor's remark. Sampled rows, rich in hits. Any-hit rate of the full collection: about 12%. Calls follow the shape of the dose curve; as a rule, active = well fitted curve in the direction sought with a large enough effect; inconclusive = small, poorly fitted or top-dose-only effect, or another doubt; inactive = no such curve, though single readings can be large; an effect the other way counts as inactive or inconclusive. Potency is read from the fitted curve at half-maximal effect.

SMILES | BAZ2B block | HP1b binding inh | L3MBTL1 inh | G9a inh | JMJD2A Tudor inh | Sfp PPTase inh
CC(=O)N1CCN(c2ccc(NCc3ccc(C)cc3)cc2)CC1 | 44.7µM* | -23.9% | -17.3% | 12.6µM* | ? | 39.8µM*
CCc1ccccc1NC(=O)CSC1=C(C#N)C(c2ccc(O)c(OC)c2)C2=C(CCCC2=O)N1 (stereo unspecified) | -33.9% | -27.3% | 22.6%[11.4 µM] | 8.91µM* | -17.6%[11.4 µM] | ?
COc1ccc(C(=O)CSc2ccc(-c3ccccc3)nn2)cc1 | 9.7% | 38.4% | 10.9% | -42.0% | 2.1% | -1.5%
CC(C)(CO)NC(=S)NCc1ccco1 | -6.6% | 8.5% | -4.0% | 39.8µM* | -13.1% | 15.8µM*
O=C(CCN1CCCC1)Nc1ccc(Br)cc1 | 12.2% | 43.7% | -5.5% | 20µM* | -18.0% | -4.2%
CCOc1ccc2c(c1)n([O-])c1c([n+]2=O)CCCC1 | -21.8% | 3.0% | . | ? | -14.9% | 20µM*
CCOc1c(Nc2ccccc2O)c(=O)c1=O | -0.6% | 26.8% | 2.6% | 3.6%[59 µM] | 1.4% | 7.8%
Cc1cc(C)c(S(=O)(=O)N2CCCC(C(=O)NCc3cccnc3)C2)c(C)c1 (stereo unspecified) | -5.1% | 28.4% | . | -19.1% | 1.4% | 0.5%
Oc1ccc(Nc2nc(-c3cccnc3)cs2)cc1 | ? | -14.8% | -2.5% | 39.8µM* | ? | -16.2%
Cc1cc(Br)ccc1NC(=O)CN1C(=O)C2CC=CCC2C1=O (stereo unspecified) | -9.2% | 6.9% | -4.8% | 0.794µM* | ? | .
Cc1c2cnn(-c3ccccc3)c(=O)c2c(C)n1CC(=O)Nc1ccccc1Br | 0.8% | 8.7% | . | -2.4%[59 µM] | -8.7% | .
Cc1n[nH]c(=O)c2c(NC(=O)CSc3nncn3C(C)C)oc(C)c12 | 9.3% | 23.9% | 5.3% | ? | -12.0% | .
c1ccc(Cn2nnnc2C(c2ccccc2)N2CCN(Cc3ccncc3)CC2)cc1 (stereo unspecified) | . | 50.0% | . | . | ? | .
ONC(=NCc1ccccc1)c1ccccc1 | . | 33.2% | . | . | -5.6% | .
COc1cccc(-n2c(=O)c3sc4ccccc4c3n(CC(=O)NC3CCCCC3)c2=O)c1 | 28.0% | 75.5% | . | 18.4%[59 µM] | -19.5% | .
Cc1ccc(S(=O)(=O)c2c(COC(=O)c3ccccc3Cl)c(-c3ccccc3)nn2C)cc1 | 6.31µM* | 26.9% | . | -1.8% | 1.2% | 11.3%
Cc1cccc(OCCn2cnc(Cl)c2Cl)c1 | 28.2µM* | -18.5% | -37.7% | -44.1% | -19.3% | 3.8%
CCOC(=O)c1cccc(NC(=O)C2CCCN(S(=O)(=O)c3ccc4c(c3)oc(=O)n4C)C2)c1 (stereo unspecified) | -13.9% | 49.5% | . | 10.3%[59 µM] | -3.0% | .
Cc1ccc(C(=O)c2cn(CC(=O)NCc3ccccc3Cl)c3nc(C)ccc3c2=O)cc1 | 10.1%[57.1 µM] | 30.2% | . | -24.9%[59 µM] | -8.1% | .
Cc1cccc(C(=O)NC(=S)N2CCN(C)CC2)c1 | -30.7% | 10.9% | 3.8% | 79.4µM* | -16.7% | -28.8%
COCCOC(=O)C1=C(C)NC(=O)NC1c1ccc(-c2ccc(F)cc2)o1 (stereo unspecified) | -32.5% | -11.2% | -7.8% | 50.1µM* | -34.8% | -15.5%
Cc1ccc(S(=O)(=O)Nc2nc3ccccc3nc2N2CCOCC2)cc1 | . | 9.1%[57 µM] | 14.3% | . | 1.4% | .
CON/C=N/C(=S)Nc1ncc(C(F)(F)F)cc1Cl | 8.8% | 17.4% | -4.4% | -7.5% | -6.3% | 11.2µM*
Cn1cc(Br)c(C(=O)N/N=C/c2cc3c(cc2Cl)OCO3)n1 | -11.7% | 52.9% | . | . | -7.1% | 7.8%
Clc1ccc(CN2CCN(c3ncccn3)CC2)c(Cl)c1 | ? | ? | 7.7% | . | 17.8µM* | -33.8%
SMILES | BAZ2B block | HP1b binding inh | L3MBTL1 inh | G9a inh | JMJD2A Tudor inh | Sfp PPTase inh
COc1ccc(NC(=O)CCc2nnc3n(CC(C)C)c(=O)c4ccccc4n23)cc1 | 3.9% | 10.4% | . | 2.2%[59 µM] | -16.0% | .
O=S(=O)(Nc1cc(O)cc2cccnc12)c1ccc(Cl)s1 | . | . | . | . | 79.4µM* | -25.0%
Cc1ccc(CNc2ccc(-c3nc(C(C)C)no3)cc2[N+](=O)[O-])cc1 | -1.3% | 8.6% | . | -8.4%[59 µM] | -16.2% | .
CCOC(=O)/C(C#N)=C/c1ccc(SC)cc1 | -7.1% | 23.5% | . | -2.7%[59 µM] | -6.7% | ?
COc1ccc2ccccc2c1/C=N/Nc1cccc(C(=O)O)c1 | ? | -8.5% | . | 44.7µM* | -16.3% | -16.2%
CCCn1c(SCC(=O)N2CCN(c3ccc(OC)cc3)CC2)nc2c1c(=O)n(C)c(=O)n2C | -27.3% | 26.5% | -3.0% | 50.1µM* | -19.9% | -4.4%
CCc1ccc(N=CC2=C(O)CC(c3ccco3)CC2=O)cc1 (stereo unspecified) | -2.8% | 17.0% | . | ? | -8.6% | 79.4µM*
Cc1n[nH]c(=S)n1/N=C/c1ccc(-c2ccccc2[N+](=O)[O-])o1 | -32.1% | 2.8% | . | ? | 39.8µM* | 8.91µM*
COc1ccc(OCC(O)CN2CCN(c3ccc(OC)cc3)CC2)cc1 (stereo unspecified) | -17.1% | 2.9% | . | 31.6µM* | ? | -13.1%
ON/C=N/C(=S)Nc1ncc(C(F)(F)F)cc1Cl | -1.4% | 17.8% | 2.6% | 7.6% | -24.5% | -1.9%
COCCN=C1Sc2nc3c(C)cccc3cc2CN1Cc1ccco1 | -8.8% | -21.1% | -7.5% | 11.3%[2.33 µM] | ? | 20µM*
CCn1c(SCC(=O)Nc2nccs2)nnc1-c1ccc(S(=O)(=O)N2CCCCCC2)cc1 | -2.3% | 38.8% | . | -43.5%[59 µM] | -12.2% | 15.9%
CN(/C(=N\S(=O)(=O)c1ccccc1)C(F)(F)F)c1ccccc1 | ? | 12.9% | -0.5% | . | -16.6% | 7.1%
O=C(O)c1ccccc1-c1ccccc1C(=O)Nc1cccc(Br)c1 | -25.3% | -23.6% | 7.7% | 44.7µM* | -16.1% | 22.6%
CC1CN(Cc2cnc(Cl)s2)CC(C)O1 (stereo unspecified) | -18.3% | 44.6% | -15.0%[11.4 µM] | ? | -11.0% | 18.3%
O=C1C2CCCCN2C(=O)N1CCCN1CCN(c2ccc(F)cc2)CC1 (stereo unspecified) | -3.4% | 33.3% | -0.1%[2.29 µM] | 11.6%[0.501 µM] | ? | -1.4%
O=C1C(=C(I)I)c2ccccc2-c2ccccc21 | . | 56.2µM* | . | . | 25.1µM* | .
COc1ccc(CNC(=O)Cn2ccc3cc(S(=O)(=O)N4CCCC4)ccc32)c(OC)c1 | -21.0% | 36.2% | . | 5.6%[59 µM] | -2.1% | .

Screens as filed in PubChem BioAssay.
